From PubChem BioAssay AID1159580 (chemical genetic matrix, 2015)
Hit rate of the full screen: of about 5,500 compounds, about 2,000 (36%) were called active. Roughly 18% stayed inconclusive and do not appear here. Rule as the data show it: active = normalized growth mostly below about 0.91 (no sharp cut-off); inconclusive = no clear call, values can overlap the other calls; inactive = mostly above about 0.92. Some of the results follow.

Assay: chemical genetic growth profiling, strain panel (AID 1159580);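 also: tested at 20 µM; growth read once vehicle control cultures reached saturation at 30 °C; 1 = growth at the plate median or of vehicle wells; lower values mean less growth of the strain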
Conditions: S. cerevisiae deletion strains, growth OD

Measured: normalized growth

N[C@H]1CONC1=O
inactive: locus YAL013W, strain DEP1, active compounds read low 1.01 | locus YAL040C, strain CLN3, active compounds read low 1.08 | locus YCL061C, strain MRC1 (second series), active compounds read low 0.995 | locus YDR363W, strain ESC2, active compounds read low 0.995 | locus YER002W, strain NOP16, active compounds read low 0.988 | locus YJR075W, strain HOC1, active compounds read low 1.02 | locus YNL153C, strain GIM3, active compounds read low 0.955 | locus YNL175C, strain NOP13, active compounds read low 0.986 | locus YNL197C, strain WHI3, active compounds read low 1.02 | locus YNL224C, strain SQS1, active compounds read low 0.994 | locus YNL322C, strain KRE1, active compounds read low 1.01 | locus YOR083W, strain WHI5 (second series), active compounds read low 0.993 | locus YPL055C, strain LGE1, active compounds read low 0.992
